Bioassay records deposited in PubChem BioAssay by The Scripps Research Institute Molecular Screening Center.
Compounds with a hit are over-represented: about 1.8% of the library has one in this group of screens.
PME-1 primary: blocks human protein phosphatase methylesterase 1; recombinant PME-1, FP-Rh probe fluorescence polarization; AID 2130; inhibition, % at 5.9 µM; 320,000 tested, 0.53% active;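 active = inhibition above the campaign mean of all compounds plus 3 SD, cut at about 26% in these data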;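 note: competitive labeling of PME-1 active site by serine hydrolase directed probe; 0% = PME-1 with DMSO and 100% = wells lacking PME-1 enzyme; inhibitors block probe labeling so polarization falls and inhibition rises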
PAD4 FP inh: inhibitors of human PAD4. Q9UM07. recombinant PAD4, RCA probe fluorescence polarization. inhibition, % at 6.36 µM. 330,000 tested, 0.41% active. AID 485272;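 active = percent inhibition above a cutoff equal to the mean of all tested compounds plus 3 SD, cut at about 15% in these data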;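 note: 0% = PAD4 with RCA probe and DMSO and 100% = probe without PAD4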
GSTO1 counter: blocks human GSTO1 in RBBP9 counter-screen; P78417; recombinant GSTO1, activity-based probe fluorescence polarization; inhibition, % at 5.96 µM; 300,000 tested, 1.1% active; AID 1974;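 active = inhibition above the campaign mean inhibition plus 3 SD, cut at about 35% in these data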;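 note: 0% = GSTO1-1 with DMSO and 100% = wells lacking GSTO1-1 enzyme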
Target sequence (P78417 whole entry, looked up): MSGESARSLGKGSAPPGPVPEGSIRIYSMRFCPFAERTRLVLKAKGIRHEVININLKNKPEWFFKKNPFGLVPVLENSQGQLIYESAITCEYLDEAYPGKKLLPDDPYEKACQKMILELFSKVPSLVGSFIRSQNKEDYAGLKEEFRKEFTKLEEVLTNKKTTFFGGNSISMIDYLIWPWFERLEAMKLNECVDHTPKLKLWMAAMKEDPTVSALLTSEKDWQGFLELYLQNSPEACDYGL
LYPLA1 inh: counter-screen for PME1 inhibitors: inhibitors of human LYPLA1; O75608; recombinant LYPLA1, FP-Rh probe fluorescence polarization; inhibition, % at 5.9 µM; 320,000 tested, 0.16% active; AID 2174;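 active = inhibition above the mean of all tested compounds plus 3 SD, set per campaign, cut at about 14% in these data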;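 note: inhibitors block serine hydrolase probe labeling of LYPLA1 so polarization falls; 0% = enzyme with DMSO and 100% = wells lacking LYPLA1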
Target sequence (O75608 whole entry, looked up): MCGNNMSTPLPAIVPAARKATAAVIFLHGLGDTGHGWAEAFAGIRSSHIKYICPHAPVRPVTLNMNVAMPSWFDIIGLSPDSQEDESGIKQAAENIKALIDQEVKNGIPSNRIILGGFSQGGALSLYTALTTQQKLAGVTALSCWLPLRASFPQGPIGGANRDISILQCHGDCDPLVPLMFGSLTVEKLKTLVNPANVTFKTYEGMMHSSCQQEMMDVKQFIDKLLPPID
LYPLA2 inh: blocks human lysophospholipase 2, a PME1 counter-screen; O95372; recombinant LYPLA2, FP-Rh probe fluorescence polarization; inhibition, % at 5.9 µM; 320,000 tested, 0.38% active; AID 2177;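 active = inhibition above the screen-wide mean plus 3 SD, limit set per campaign, cut at about 26% in these data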;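 note: 0% = LYPLA2 with DMSO and 100% = wells lacking LYPLA2 enzyme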
Fam108B inh: blocks mouse Fam108B hydrolase in RBBP9 counter-screen | recombinant Fam108B, FP-Rh probe fluorescence polarization | inhibition, % at 9.51 µM | 300,000 tested, 0.33% active;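 active = inhibition above the screen mean inhibition plus 3 SD, computed separately per campaign, cut at about 18% in these data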;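 note: inhibitors lower polarization as less probe binds the enzyme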
GSTO1 confirm: confirmation of human GSTO1 inhibitors | shares compounds with GSTO1 counter | recombinant GSTO1, probe fluorescence polarization | inhibition, % at 5.96 µM | 2,400 tested, 54% active | AID 2176;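 active = inhibition above the primary screen's cutoff, its mean inhibition plus 3 SD, cut at about 35% in these data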;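 note: loss of polarization as inhibitors block binding of rhodamine sulfonate ester activity probe; 0% = GSTO1 with DMSO and 100% = wells lacking GSTO1 enzyme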
Numbers without * were called inactive; . = no result shown.

SMILES | PME-1 primary | PAD4 FP inh | GSTO1 counter | LYPLA1 inh | LYPLA2 inh | Fam108B inh | GSTO1 confirm
CCOC(=O)C1CCCN(c2c(NCCN3CCCCC3CC)c(=O)c2=O)C1 (stereo unspecified) | 9 | 2 | 58* | 4 | 0 | 2 | 8
COc1cccc(/C=c2\s/c(=C/C(=O)c3ccc(C)cc3)[nH]c2=O)c1OC | -4 | -4 | -6 | -1 | -3 | -20 | .
Cn1c2ccc(Cl)cc2c2nc3ccccc3nc21 | -8 | -1 | 76* | 2 | -2 | -1 | -4
O=C(N/N=C/c1ccc(O)cc1)c1ccncc1 | 0 | 0 | -5 | 1 | 1 | 0 | .
CN1CCc2cccc3c2C1Cc1ccc(O)c(O)c1-3 (stereo unspecified) | -5 | -2 | 93* | -7 | 0 | 0 | 9
O=[N+]([O-])c1ccc(/C=[N+](\[O-])[C@@H]2CCCC[C@@H]2/[N+]([O-])=C/c2ccc([N+](=O)[O-])o2)o1 | -2 | -11 | 40* | 4 | 3 | 4 | 18
CN1CCN(NC(=O)c2c(-c3ccccc3)sc3ccccc23)CC1 | . | 2 | . | . | . | . | .
Cc1nnc(NC(=O)CN2CCN(Cc3ccccc3)CC2)s1 | 0 | 1 | 46* | -2 | 0 | 2 | 18
CC(=O)C1=C(C)OC2(O)c3ccccc3C(=O)C12O (stereo unspecified) | 3 | -11 | 72* | 3 | 9 | 8 | 80*
COC(CNC(=O)C1CCCN1C(=O)OCc1ccccc1)OC (stereo unspecified) | 2 | 2 | 2 | 4 | 7 | 2 | .
O=C(OCn1ncc(Cl)c(Cl)c1=O)c1ccc(F)cc1 | 7 | 15 | 44* | -2 | -1 | -6 | 29
CC(=O)c1ccc(NC(=O)c2noc(C(C)C)c2[N+](=O)[O-])cc1 | 4 | -1 | 4 | 0 | 5 | 1 | .
COc1cc(/C=C2\S/C(=N/S(=O)(=O)Cc3ccccc3)NC2=O)c([N+](=O)[O-])cc1OC | -3 | -9 | 7 | 0 | 7 | 4 | .
CC1=C(C(=O)Nc2cc(C(=O)N3CCN(c4cccc(C)c4C)CC3)ccc2C)SCCO1 | -2 | -1 | 5 | -2 | 3 | 3 | .
COC(=O)CCSc1cc(NCCOC(C)=O)c([N+](=O)[O-])c2nonc12 | 5 | -11 | 4 | -2 | -4 | 3 | .
Oc1ccc(/C=N/N2CCCCC2)c(O)c1O | 3 | -11 | 46* | -1 | -1 | 2 | 14
O=C(Cn1cc([N+](=O)[O-])ccc1=O)NCC(=O)Nc1ccc(F)c(F)c1F | . | -1 | . | . | . | . | .
O=C(Cn1c(NCCO)nc2ccccc21)c1ccc(F)cc1 | 4 | -1 | 3 | 5 | 6 | 7 | .
CC(C)=CCC/C(C)=C/CNC(=O)C[C@H]1C[C@H](C(=O)N2CCOCC2)[C@@]2(CCC3CCCC3)c3[nH]c4cc(-c5ccco5)ccc4c3CCN2C1=O | . | -2 | . | . | . | . | .
COc1cc(OC)c(NC2=CC(=O)C(=O)c3ccccc32)cc1Cl | 10 | 11 | 79* | 3 | 10 | 17 | 77*
CN(C)C(=O)c1cc(C(=O)c2ccccc2Cl)c[nH]1 | -1 | -1 | -1 | -1 | -6 | -2 | .
Cc1cc(C)cc(C(=O)NC(=S)Nc2ccc3c(c2)OCCO3)c1 | -3 | -5 | -8 | -6 | -14 | -2 | .
Cc1[nH]n(-c2ccccc2)c(=O)c1C(C[N+](=O)[O-])c1ccc(Br)cc1 (stereo unspecified) | 1 | -1 | 45* | 3 | 4 | 3 | 13
O=C(NC1=C(Nc2ccc(F)cc2)C(=O)c2ccccc2C1=O)c1ccc(Cl)cc1 | 3 | -8 | 22 | -2 | 1 | 11 | .
O=C(CSc1nc2ncc(Br)cc2[nH]1)Nc1ccc2c(c1)OCO2 | 3 | -3 | 45* | -1 | -2 | -2 | 53*
SMILES | PME-1 primary | PAD4 FP inh | GSTO1 counter | LYPLA1 inh | LYPLA2 inh | Fam108B inh | GSTO1 confirm
CC(=O)N(/N=C1\Sc2ccccc2C1=O)c1ccccc1C | -6 | -18 | 41* | 6 | 4 | 5 | 71*
O=C(N/N=C/c1cccnc1)c1cc(O)c(O)c(O)c1 | -8 | 0 | 50* | -5 | -8 | -8 | 11
Cc1ccc(C)c(NC(=O)CSc2nnc(-c3n[nH]c4ccccc34)o2)c1 | -12 | -4 | 39* | -3 | -5 | -3 | 29
O=C(Nc1ccc(-c2csc(Nc3ccccc3)n2)cc1)c1ccccc1 | 7 | 3 | 1 | -6 | -3 | 5 | .
Cc1nc2ccccc2c(=O)n1/N=C/c1ccc(O)c(O)c1O | -8 | 2 | 71* | -7 | -11 | 9 | 14
COC(=O)[C@H](Cc1ccc(O)cc1)NC(=O)Cn1cnc2c(OCc3ccccc3)ncnc21 | . | 3 | . | . | . | . | .
O=C1C(O)=C(O)C(=O)c2ccccc21 | 11 | 2 | 81* | 5 | 7 | 12 | 68*
Cc1occc1-c1nnc(SCCCC(=O)c2ccc(F)cc2)n1C | -3 | 2 | 11 | 0 | 2 | 4 | .
COc1ccc(C(CNC(=O)CCC(=O)c2ccc(C)s2)N2CCOCC2)cc1 (stereo unspecified) | -6 | 1 | . | 0 | 3 | . | .
CCN(CC)c1ccc(NC2=C(Cl)C(=O)c3ccccc3C2=O)cc1 | 7 | -2 | 83* | -3 | 1 | 14 | 84*
O=C1NC2(CCCCCC2)C(=O)N1Cc1c(F)cccc1Cl | 0 | 5 | -2 | 2 | 6 | 1 | .
CCOC(=O)c1c(C)oc2c1C(=O)c1ccccc1C2=O | 12 | 6 | 66* | 1 | 4 | 5 | 64*
CSCc1ccc(C(=O)OCc2nc3ccccc3s2)o1 | . | 4 | . | . | . | . | .
CC(=O)N/N=C/c1ccccc1OCCOc1cccc(C)c1 | -1 | 4 | 2 | -2 | 15 | 3 | .
Cc1cc(NC(=O)Cc2cccs2)no1 | 14 | -19 | 44* | -10 | -12 | 12 | 21
Cc1cc(=O)n(-c2ccc(C(=O)O)cc2)[nH]1 | -3 | 2 | 63* | -5 | -5 | 5 | -1
COc1ccc(OC)c2[nH]c(=O)c(CCNC(=O)C(C)C)cc12 | 3 | 0 | 3 | 0 | 2 | 0 | .
